Screening results (PubChem)
The list is not random: actives were taken first. Their share in the collection is about 5.9%.
rCAG RNA binder: binders of r(CAG) RNA repeats, primary screen, biochemical, fluorescence; r(CAG) RNA repeat, TO-PRO-1 dye displacement fluorescence; inhibition, % at 3 µM; hit rate 1.3% among 370,000; AID 651821, 2012;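 active = inhibition above the plate cutoff, the mean of all test compounds on that plate plus 3 SD, cut at about 35% in these data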;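 note: 0% = DMSO alone and 100% = 100 µM mitoxantrone as full dye displacement; higher means more dye released from RNA so lower well fluorescence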
LANA-H2B inh: blockers of LANA interaction with H2A/H2B – biochemical, FP readout, HTS, primary screen; hit rate 0.6% among 320,000; inhibition, % (test concentration not listed); AID 2629, 2010; cell-free LANA-H2A/H2B peptide, fluorescence polarization; in the data active = inhibition mostly above about 10%, no sharp cut-off; inactive = mostly below about 6.7%
Target sequence (Q9QR71 whole entry, looked up): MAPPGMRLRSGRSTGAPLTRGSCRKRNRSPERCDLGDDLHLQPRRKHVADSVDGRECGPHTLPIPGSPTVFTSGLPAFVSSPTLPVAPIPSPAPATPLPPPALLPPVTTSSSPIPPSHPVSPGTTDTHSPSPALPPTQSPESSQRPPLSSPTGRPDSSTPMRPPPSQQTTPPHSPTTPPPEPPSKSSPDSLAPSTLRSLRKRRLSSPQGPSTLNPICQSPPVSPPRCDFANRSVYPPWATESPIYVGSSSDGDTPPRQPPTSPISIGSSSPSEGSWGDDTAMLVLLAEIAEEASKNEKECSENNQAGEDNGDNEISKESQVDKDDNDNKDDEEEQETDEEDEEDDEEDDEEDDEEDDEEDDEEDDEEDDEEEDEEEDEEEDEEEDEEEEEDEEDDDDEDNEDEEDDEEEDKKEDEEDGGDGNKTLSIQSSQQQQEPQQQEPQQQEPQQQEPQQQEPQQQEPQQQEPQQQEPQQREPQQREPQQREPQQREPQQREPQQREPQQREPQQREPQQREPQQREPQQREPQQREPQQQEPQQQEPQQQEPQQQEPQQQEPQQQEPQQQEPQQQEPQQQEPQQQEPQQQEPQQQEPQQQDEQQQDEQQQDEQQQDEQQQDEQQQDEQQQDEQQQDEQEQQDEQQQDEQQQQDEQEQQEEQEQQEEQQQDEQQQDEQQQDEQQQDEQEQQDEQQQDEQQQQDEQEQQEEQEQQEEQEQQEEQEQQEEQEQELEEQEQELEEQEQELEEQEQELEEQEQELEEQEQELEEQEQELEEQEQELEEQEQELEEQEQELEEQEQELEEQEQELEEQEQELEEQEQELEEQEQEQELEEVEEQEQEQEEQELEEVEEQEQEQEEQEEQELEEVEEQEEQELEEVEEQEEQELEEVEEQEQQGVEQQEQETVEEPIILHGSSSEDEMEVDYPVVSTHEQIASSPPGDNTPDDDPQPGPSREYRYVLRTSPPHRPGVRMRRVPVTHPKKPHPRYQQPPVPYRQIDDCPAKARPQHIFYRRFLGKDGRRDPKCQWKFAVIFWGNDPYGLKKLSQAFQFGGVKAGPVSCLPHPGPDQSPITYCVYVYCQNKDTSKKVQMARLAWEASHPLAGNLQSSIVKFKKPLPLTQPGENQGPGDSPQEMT
ALR inh: inhibitors of human ALR sulfhydryl oxidase, primary screen, biochemical, H2O2 detection, HRP-luminol luminescence, single point | hit rate 3.8% among 290,000 | FAD-linked sulfhydryl oxidase ALR (Homo sapiens), P55789 | AID 485317, 2010 | inhibition, % (test concentration not listed) | purified ALR, DTT oxidation;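 active = mean replicate inhibition above about 79%, with every replicate also reaching it, limit read from the data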
Rtt109 Vps75: inhibitors of C. albicans Rtt109/Vps75 HAT, primary screen, biochemical, ThioGlo CoA-SH fluorescence, plate reader; Histone acetyltransferase RTT109 (Candida albicans (strain SC5314 / ATCC MYA-2876)), …; purified Rtt109/Vps75, 4 h; inhibition, % at 34.9 µM; hit rate 0.16% among 330,000;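 active = inhibition of at least 50% in every replicate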
ABHD5-PLIN5 inh: ABHD5-PLIN5 interaction inhibitors, primary screen, cell lysate, split luciferase complementation, luminescence | Perilipin-5 (Homo sapiens) + 1-acylglycerol-3-phosphate O-acyltransferase ABHD5 (Homo … | Split G. princeps luciferase complementation, 4 h | inhibition, % at 4 µM | hit rate 0.78% among 360,000 | AID 602281, 2012;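 active = inhibition above the mean inhibition across every tested compound plus 3 SD, cut at about 22% in these data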;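 note: 0% = DMSO only wells and the 100% control is not disclosed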
PRMT1 inh: PRMT1 methyltransferase inhibitors, primary screen, biochemical, fluorescence polarization. Protein arginine N-methyltransferase 1 (Homo sapiens), Q99873. recombinant PRMT1, activity-based probe fluorescence polarization. inhibition, % at 2.79 µM. hit rate 1.3% among 370,000;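 active = inhibition above about 21% made by adding two undisclosed values, limit read from the data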
Starred values were filed as active, the others as inactive.

S=c1[nH]nc(-c2ccc(Br)cc2)n1-c1ccc2c(c1)OCCO2 was read as rCAG RNA binder 13.8, LANA-H2B inh -4.2, ALR inh 71.2, ABHD5-PLIN5 inh -6.3 and PRMT1 inh 11.7.
Screening CC(C)(C)c1ccc(C#C[C@@H]2C=C[C@@H](O)[C@@H](CO)O2)cc1 returned rCAG RNA binder -1.0 and PRMT1 inh -1.1.
For CCn1c(CNc2ccc(C)cc2)nnc1SCC(=O)NCc1ccccc1 the results were rCAG RNA binder -8.7, LANA-H2B inh -11.7, ALR inh 85.7*, Rtt109 Vps75 -5.7, ABHD5-PLIN5 inh 1.6 and PRMT1 inh -3.2.
Screening COc1cccc(C(=O)/C=C/Nc2ccc(S(=O)(=O)Nc3ncccn3)cc2)c1 returned rCAG RNA binder 6.4, LANA-H2B inh 3.0, Rtt109 Vps75 5.2, ABHD5-PLIN5 inh -6.9 and PRMT1 inh -2.2.
COc1cc(/C=N/Nc2ccc(S(N)(=O)=O)cc2)cc(OC)c1OC was read as rCAG RNA binder 2.4, LANA-H2B inh -0.2, ALR inh 92.8*, Rtt109 Vps75 17.5, ABHD5-PLIN5 inh 0.4 and PRMT1 inh -9.8.
Screening CC/C(=C(\c1ccc(O)cc1)c1ccc(OCCN(C)C)cc1)c1ccccc1 returned rCAG RNA binder 4.1, LANA-H2B inh 1.6, ALR inh 97.0*, Rtt109 Vps75 30.1, ABHD5-PLIN5 inh 3.5 and PRMT1 inh 0.1.
`Cc1ccc(S(=O)(=O)N(C)[C@H]2C[C@H]3c4cc(N5CCOCC5)ccc4CCN3C[C@H]2[C@H](C)O)cc1` gave rCAG RNA binder 0.5 and PRMT1 inh -1.4.
Screening O=C(O)/C=C/c1cn(Cc2ccccc2)nc1-c1ccc(Cl)cc1 returned rCAG RNA binder 13.9, LANA-H2B inh -3.1, ALR inh 94.7*, Rtt109 Vps75 4.4, ABHD5-PLIN5 inh -0.6 and PRMT1 inh -2.5.
For CC(=O)Nc1ccc(NC(=O)C2CCN(C(=O)c3ccc([N+](=O)[O-])cc3)CC2)cc1 the results were rCAG RNA binder -3.1, LANA-H2B inh 4.1, ALR inh -5.1, Rtt109 Vps75 3.2, ABHD5-PLIN5 inh -1.0 and PRMT1 inh -2.4.
`COc1ccc(/C=N/NC(=O)c2cccc([N+](=O)[O-])c2)cc1OC` gave rCAG RNA binder -2.1, LANA-H2B inh 4.4, ALR inh -2.8, Rtt109 Vps75 26.4, ABHD5-PLIN5 inh -3.3 and PRMT1 inh -3.4.
For CN(CC(=O)Nc1ccc(F)cc1)C(=O)COc1ccccc1Cc1ccccc1 the results were rCAG RNA binder 1.2, LANA-H2B inh 1.7, ALR inh -3.7, Rtt109 Vps75 50.8*, ABHD5-PLIN5 inh -10.6 and PRMT1 inh 1.0.
`COc1ccc(-c2csc(NC(=O)c3c(OC)cccc3OC)n2)cc1` gave rCAG RNA binder 12.1, LANA-H2B inh -1.0, Rtt109 Vps75 0.2, ABHD5-PLIN5 inh -3.9 and PRMT1 inh -6.6.
For Fc1cccc(CNc2ncnc3cc(Cl)ccc23)c1F the results were rCAG RNA binder 0.3, LANA-H2B inh -3.6, ALR inh -4.4, Rtt109 Vps75 1.9, ABHD5-PLIN5 inh 7.1 and PRMT1 inh -1.8.
For Cc1ccc(O)c(Nc2c3ccccc3nc3ccccc23)c1 the results were rCAG RNA binder 13.4, LANA-H2B inh -6.9, ALR inh 98.8*, Rtt109 Vps75 5.3, ABHD5-PLIN5 inh 0.8 and PRMT1 inh 3.8.
Screening O=C(NN=C1CCN(Cc2ccccc2)CC1)c1ccccc1O returned rCAG RNA binder 0.5, LANA-H2B inh 0.8, ALR inh 44.5, Rtt109 Vps75 -11.8, ABHD5-PLIN5 inh -0.6 and PRMT1 inh -2.0.
For CN(C)CCCN1c2ccccc2Sc2ccccc21 the results were rCAG RNA binder 5.8, LANA-H2B inh 6.6, ALR inh 97.7*, Rtt109 Vps75 15.5, ABHD5-PLIN5 inh 8.8 and PRMT1 inh -3.8.
`COc1ccc(Cn2cc(CN3CCc4onc(-c5ccc(Br)cc5)c4C3=O)nn2)cc1` gave rCAG RNA binder 5.5, ABHD5-PLIN5 inh 7.6 and PRMT1 inh -3.1.
